Data: article PMC4336329 (PLoS ONE, 2015)
The whole screen tested about 310,000 compounds, of which about 14,000 (4.5%) showed an effect of 50% or more. Effects have a minus sign here. Shown is part of a subset that was picked to be rich in strong results.

target: human ether-à-go-go-related gene (hERG) potassium channel (human, UniProt Q12809); experiment: primary screen, population patch clamp on CHO cells stably expressing hERG; higher = less effect of the substance
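Note: peak tail current of the secondary pulse compared with the same well before compound.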

human ether-à-go-go-related gene (hERG) potassium channel, sequence (Q12809 whole entry, looked up): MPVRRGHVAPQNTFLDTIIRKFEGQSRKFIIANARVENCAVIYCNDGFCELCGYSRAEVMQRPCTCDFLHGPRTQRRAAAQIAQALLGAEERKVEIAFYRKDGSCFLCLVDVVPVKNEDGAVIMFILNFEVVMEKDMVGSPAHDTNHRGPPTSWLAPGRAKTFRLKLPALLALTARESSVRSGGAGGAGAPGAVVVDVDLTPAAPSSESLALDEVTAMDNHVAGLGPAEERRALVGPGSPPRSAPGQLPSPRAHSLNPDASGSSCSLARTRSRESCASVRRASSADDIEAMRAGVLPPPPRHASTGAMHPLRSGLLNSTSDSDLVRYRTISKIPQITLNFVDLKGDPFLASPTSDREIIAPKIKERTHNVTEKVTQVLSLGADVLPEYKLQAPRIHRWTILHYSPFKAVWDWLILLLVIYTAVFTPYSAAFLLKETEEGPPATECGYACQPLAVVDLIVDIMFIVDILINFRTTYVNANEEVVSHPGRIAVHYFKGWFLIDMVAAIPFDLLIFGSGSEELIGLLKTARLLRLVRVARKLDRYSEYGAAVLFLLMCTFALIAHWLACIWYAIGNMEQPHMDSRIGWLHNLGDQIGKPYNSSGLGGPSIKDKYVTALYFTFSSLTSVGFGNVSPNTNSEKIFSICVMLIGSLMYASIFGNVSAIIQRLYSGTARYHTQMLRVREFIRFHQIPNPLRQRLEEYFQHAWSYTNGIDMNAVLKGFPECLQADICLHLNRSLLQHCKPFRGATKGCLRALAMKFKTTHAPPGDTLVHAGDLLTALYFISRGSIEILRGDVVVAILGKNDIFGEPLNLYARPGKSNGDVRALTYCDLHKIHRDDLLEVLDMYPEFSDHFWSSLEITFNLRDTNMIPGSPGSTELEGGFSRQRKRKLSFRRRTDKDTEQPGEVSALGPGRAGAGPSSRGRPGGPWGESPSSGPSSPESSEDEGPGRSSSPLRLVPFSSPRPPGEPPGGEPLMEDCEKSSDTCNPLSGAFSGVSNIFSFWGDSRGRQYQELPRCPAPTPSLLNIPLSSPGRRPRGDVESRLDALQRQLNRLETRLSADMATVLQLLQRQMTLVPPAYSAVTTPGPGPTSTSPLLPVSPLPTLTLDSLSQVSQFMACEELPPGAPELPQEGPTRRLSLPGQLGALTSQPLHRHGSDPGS

Structure (SMILES) | hERG current change (%, negative = inhibition) at 10uM [%]
COC(=O)c1c(-c2c(Cl)cccc2Cl)noc1C(=O)NNC(=O)N(C)C | 4.36
COc1ccc(NC(=O)c2cn(CCC#N)nc2-c2cc3ccccc3o2)cc1 | -0.308
CN(C)C(CNC(=O)c1ccccc1OCc1ccc(Cl)cc1)c1ccco1 (stereo not shown) | -60.3
COc1ccc(C2=Nn3c(nnc3-c3ccccc3)SC2)cc1OC | 7.08
CCCCN(C(=O)COc1ccc(C)cc1OC)c1c(N)n(CCC)c(=O)[nH]c1=O | 4.7
COc1ccccc1CNc1ccc2nnc(CCNC(=O)c3ccc(C)cc3)n2n1 | -0.303
O=C(CCN1CCN(c2ccc(F)cc2)CC1)Nc1ccc(F)cc1 | -56.8
COc1ccc(Cl)cc1N/C(N)=N/c1nc(C)cc(C)n1 | -84.2
CCc1ccc(NC(=O)N(Cc2cccnc2)Cc2ccco2)cc1 | -53.1
CC1C(=O)N2CCCc3cc(NC(=O)C4CCCCC4)cc1c32 (stereo not shown) | 4.17
CCOC(=O)N1CCN(Cc2ccccn2)CC1.O=C(O)C(=O)O | 0.59
Cc1ccc(C(C)C)cc1OCCCCN1CCCC1 | -49
CCC(CC)NC(=O)c1cc2c(C)nn(Cc3ccccc3Cl)c2s1 | 10.9
Cc1ccc(NS(=O)(=O)c2cccc(C(=O)NCc3ccccn3)c2)cc1 | -68.5
CC1CC(c2ccccc2)n2nc(NC(=O)c3cccs3)nc2N1 (stereo not shown) | 16.6
OCC1(Cc2ccccc2)CCCN(Cc2ccn[nH]2)C1 (stereo not shown) | -11.8
COc1ccc(NS(=O)(=O)c2cccc(C(=O)NCc3ccco3)c2)cc1 | -15.8
CN(C)Cc1ccccc1Sc1ccc(Br)cc1 | -15.6
Clc1ccc(-c2nnc(NCc3ccccc3)c3ccccc23)cc1 | -13.3
CCOc1ccc(C(=O)Nc2ccc(N3CCN(C)CC3)cc2)cc1 | -50.2
O=C1Nc2ccc(F)cc2C12Nc1ccccc1-c1nnc(SCc3ccccc3)nc1O2 (stereo not shown) | -13.2
Cc1ccccc1CN1CCN(CCCc2ccccc2)C(CCO)C1 (stereo not shown) | -70

Structure (SMILES) | hERG current change (%, negative = inhibition) at 10uM [%]
Cc1ccc(NC(=S)N(CCN(C)C)Cc2cccs2)cc1C | -46.7
COc1ccc(CCN(C)Cc2c(O)ccc3ccccc23)cc1OC | -74
COc1ccc(CCNC2CC(=O)N(CCc3ccccc3)C2=O)cc1OC (stereo not shown) | 0.286
CCCCCN(C(=O)CCC(=O)OC(C)C(=O)NC1CCCCC1)c1c(N)n(CCCC)c(=O)[nH]c1=O (stereo not shown) | 16.1
CN(C)C(=O)Oc1c(Cl)cc(Cl)c2ccccc12 | -36.2
COc1ccc(CCn2c(C(C)C)nc3c(c(=O)c4ccccc4n3C)c2=O)cc1 | -30
CCOc1ccc(C(=O)NCC(=O)N2CCCCCCC2)cc1OCC | 1.47
COc1cc(CN2CCN(CC#Cc3ccccc3)CC2CCO)cc(OC)c1 (stereo not shown) | -1.09
Cc1cc(O)c(C2=Nc3ccccc3SC(c3ccc(Cl)cc3)C2)c(=O)o1 (stereo not shown) | 19.4
CCN(CC)S(=O)(=O)c1cccc(C(=O)OCC(=O)Nc2ccccc2OC(F)F)c1 | -7.37
O=C1NC(=O)N(c2ccccc2)C1=O | 19.9
Cc1ccc(OCc2cc(C(=O)NC(C)Cc3cnccn3)no2)cc1C (stereo not shown) | 0.149
c1ccc(C2=Nn3c(nnc3-c3cccnc3)SC2)cc1 | -25.4
Cc1cccn2c(=O)c3cc(C(=O)NC4CCCC4)sc3nc12 | -22.8
O=[N+]([O-])c1cc2c(cc1[N+](=O)[O-])OCCOCCOCCOCCO2 | -59.3
CCCOC(=O)CCCCCCCCC(O)CN1CCCCC1.Cl (stereo not shown) | -30
CC1(C)Cc2c(sc3c2C2=NCCN2C=N3)CS1.Cl | -16.3
O=C(c1ccc(Cl)c(S(=O)(=O)N2CCCC2)c1)N1CCN(c2ccccc2F)CC1 | -20.6
O=C(OC(C(=O)NC1CCCC1)c1ccccc1F)c1ccco1 (stereo not shown) | 5.25
O=C(CCCN1C(=O)/C(=C/c2ccccc2)SC1=S)Nc1cccc(O)c1 | 2.17
CC1CCN(S(=O)(=O)c2ccc3c(c2)N(CC(=O)NCCCN2CCCCC2C)C(=O)CS3)CC1 (stereo not shown) | 0.668
